Data: PubChem BioAssay (NCI)
“And” between values parts separate entries of the source, which are not always exact repeats. Equal values may be shown once. Compounds without any hit were thinned out: in the full panel of roughly 83,000, 20% have a hit.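 Assay: single dose, 48 h. Readout: percent growth (0 = no net growth; negative = cell death). Active: <10.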 Values without a mark were called inactive. The source made the active and inactive calls.

Tested on: MDA-MB-468 breast
Test: NCI-60 one-dose screen, 48 h (100 = growth as untreated, 0 = no growth, -100 = all killed)
Conditions: 10 µM unless noted

SMILES	growth
CN1CCN(c2ccc3nc(-c4c(N)c5c(F)cccc5[nH]c4=O)[nH]c3c2)CC1	108% and 102%
Cn1ncc(Cl)c1-c1cc(C(=O)N[C@H](CN)Cc2cccc(F)c2)sc1Cl	-62.5% (active)
CCN1CCN(c2nc3ccccc3c3c(=O)c4ccccc4sc23)CC1	35.5%
C[C@]12CCC3c4ccc(O)cc4C[C@@H](CCCCCCCCCS(=O)CCCC(F)(F)C(F)(F)F)C3C1CC[C@@H]2O (some centres undefined)	88%
COc1cc(-c2n/c(=C\c3c(O)[nH]c4cc(Cl)ccc34)cc3c2=Nc2ccccc2-3)cc(OC)c1OC	73.7%
Cc1ccccc1N1C(c2ccccc2)=NNC12C=CC(=O)C=C2Cl (centres undefined)	109%
c1cc2cccc3c4cccc5cccc(c(c1)c23)c54	101%
COc1ccc([C@@H]2[C@@H](Oc3ccccc3)C(=O)N2c2cc(OC)c(OC)c(OC)c2)cc1F	4.05% (active)
COc1ccc(-c2nc(C#N)c(NCC(c3ccc(Cl)cc3)N3CCCCC3)o2)cc1 (centres undefined)	93.3%
C#CCOc1ccc(/C=N/Nc2nc(-c3cc4cc(Br)cc(Br)c4oc3=O)cs2)cc1	106%
COc1cc(-c2nnc(-c3c(-c4ccc(F)cc4)nc4ccccn34)o2)cc(OC)c1OC	99.4%
CC(C)[C@H](CN)NC[C@H](C)NS(=O)(=O)c1ccc(C(C)(C)C)cc1	86.5%
Cc1sc2nc(NCCN)[nH]c(=O)c2c1C	80%
COC(=O)[C@]12CC[C@@H](C)[C@H](C)[C@@H]1C1=CC[C@@H]3[C@@]4(C)C[C@@H](OC(=O)c5ccco5)[C@H](O)[C@@](C)(CO)[C@@H]4[C@H](O)C[C@@]3(C)[C@]1(C)CC2	-89.1% (active)
OC1OC(COC(c2ccccc2)(c2ccccc2)c2ccccc2)C(O)C(O)C1O (centres undefined)	89.7%
COc1ccc(-c2nn(-c3cccc(Cl)c3)cc2-c2cc(-c3ccc(Br)cc3)[nH]c(=O)c2C#N)cc1	75.1%
O=C1NCc2ccc3c(-c4cccc(Cl)c4)c[nH]c3c21	26.5%
O=C(Nc1ccc(Nc2ccncc2)cc1)c1ccc([N+](=O)[O-])cc1	-28.1% (active)
CN(C)CCCOc1ccc2c(c1)CN(C(=O)c1cc(C(=O)N3Cc4cccc(F)c4C3)ccc1O)C2	106%
COc1cc([C@@H]2c3cc4c(cc3[C@H](O)[C@H]3COC(=O)[C@H]23)OCO4)cc(OC)c1OC	-17.5% (active)

SMILES	growth
Cc1ccc2c(C3C(C#N)=C(N)Oc4cc5ccccc5cc43)cc(=O)oc2c1 (centres undefined)	30.3%
O=[N+]([O-])c1ccc(Oc2ccccc2Cl)c([N+](=O)[O-])c1	64.2%
CN1C(=O)N(C)C2C1NN=c1s/c(=C\c3ccc(Br)cc3)c(=O)n12 (centres undefined)	10.8%
NC(=O)SCC(=O)Nc1ccc(S(N)(=O)=O)cc1	91.4%
COc1cc2c(=O)n(CCCN(C)C)c3c4cc[nH]c4ncc3c2cc1OC	81.5%
CC(=O)C1=C(O)C=C2Oc3c(C(=O)/C=C/c4c(Cl)cccc4Cl)c(O)c(C)c(O)c3[C@]2(C)C1=O	-39.7% (active)
O=C1Cc2cc(CCN3CCN(CCOCCO)CC3)c(Cl)cc2N1Cc1ccc(-c2ccccc2-c2nn[nH]n2)cc1	82.7%
CCOC(=O)c1c(C)c2c(n1Cc1ccccc1)CSCC2=O	-9.03% [100 µM] (active)
CSC1=Nc2c(c(C)c(-c3ccccc3)n2CCCC(=O)O)C2=NC(=O)C[C@H](C)N12	83.7%
O=C(CCl)NCCNc1nccc(Nc2ccc(S(=O)(=O)Nc3ccccn3)cc2)n1	21.1%
O=S(Cc1ccccc1)/C(=C/NC(=S)Nc1cc(Cl)ccc1Cl)c1ccccc1 (centres undefined)	106%
CCC(=O)Oc1cc(/C=C/C(=O)O[C@H]2C[C@H]3CN4CCc5c([nH]c6cc(OC)ccc56)[C@@H]4C[C@@H]3[C@@H](C(=O)OC)[C@@H]2OC)ccc1OC	71.3%
COc1ccc(Nc2cnc3cc(NS(=O)(=O)c4ccc(C)cc4)ccc3n2)cc1	46.1%
O=C1/C(=C/c2ccc([N+](=O)[O-])s2)Oc2ccc(Cl)cc21	-36.2% (active)
O=[N+]([O-])c1cccc(-c2nc3sccn3c2-c2ccnc(NCCCNS(=O)(=O)c3ccc(C(F)(F)F)cc3)n2)c1	22.8%
Cc1nc2oc3ccccc3c(=O)c2cc1C(=O)NCc1ccccc1	89.2%
COCCn1cc(-c2csc(-c3c[nH]c4ccccc34)n2)c2cccnc21	-6.7% (active)
COc1ccc(/C=C/C(c2cc(OC)c(OC)c(OC)c2)n2cncn2)cc1 (centres undefined)	40.9%
NNc1ncnc2c1ncn2C1OC(CO)C(O)C1O (centres undefined)	58.8%
